PubChem BioAssay (NCATS)
Inconclusive results are not listed. Calls of active or inactive are those of the source. The call rests on the fitted dose curve; in most records, active means well fitted curve in the direction sought with a large enough effect; inconclusive means small, poorly fitted or top-dose-only effect, or another doubt; inactive means no such curve, though single readings can be large; an effect the other way counts as inactive or inconclusive.

How the values were obtained:
[1] = target: Calcium and integrin-binding protein 1 (Homo sapiens) (UniProt Q99828); assay: Confirmatory qHTS for Identification of Calcium Integrin Binding Protein 1 (CIB1) Competitor (AID 1508617); conditions: CIB1 binding competition assay, biochemical qHTS; series mostly up to 114 µM; further: nearly all actives have a fitted effect of over 65% in size
Calcium and integrin-binding protein 1 (Homo sapiens), sequence (Q99828 whole entry, looked up): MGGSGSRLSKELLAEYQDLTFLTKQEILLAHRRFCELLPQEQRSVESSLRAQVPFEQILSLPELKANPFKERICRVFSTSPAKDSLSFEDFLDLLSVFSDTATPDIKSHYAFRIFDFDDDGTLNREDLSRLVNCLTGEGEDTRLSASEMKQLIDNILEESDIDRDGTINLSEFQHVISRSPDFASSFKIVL
Method in brief: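 Binding competition between test compounds and fluorescent alphaIIb peptide for 1 uM CIB1-GST is monitored by FP at 480/540 nm. Final compound range is up to 114 uM; unlabeled peptide serves as reference competitor.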

[2] = target: Calcium and integrin-binding protein 1 (Homo sapiens) (UniProt Q99828); assay: Primary qHTS for Identification of Calcium Integrin Binding Protein 1 (CIB1) Competitor (AID 1508620); conditions: CIB1-GST / FITC-alphaIIb peptide fluorescence polarization; series mostly up to 114 µM;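 further: GST tagged CIB1 binding a fluorescein labelled alphaIIb integrin peptide tracer; top concentration of the series differs between compounds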
Method in brief: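 CIB1-GST (1 uM final) and compound incubated 15 min at room temperature before adding FITC-alphaIIb peptide tracer (100 nM final). Competition for binding read by fluorescence polarization (ex 480, em 540) after another 15 min at room temperature.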

[3] = qHTS to identify inhibitors of the type 1 interferon - major histocompatibility complex class I in skeletal muscle: primary screen against the NCATS Pharmaceutical Collection (AID 1347407); conditions: human skeletal muscle cells, IFN-b-induced MHC-I HiBiT luminescence, 24 h; series mostly up to 45.9 µM;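 further: luminescence of HiBiT knocked into endogenous HLA-B as interferon-induced MHC class I level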
Method in brief: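 Immortalized human myoblasts (C25cl48) with HiBiT knocked into endogenous HLA-B*08:01 were stimulated with 4 ng/ml IFN-beta and treated with compounds (8-point, 1:5, top 46 uM final) for 24 h at 37 C; HiBiT lytic luminescence read.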

[4] = target: Protein phosphatase 1D (Homo sapiens) (UniProt O15297); assay: RapidFire Mass Spectrometry qHTS Assay for Modulators of WT P53-Induced Phosphatase 1 (WIP1) (AID 1347424); conditions: WIP1 dephosphorylation of phosphopeptide, RapidFire MS; series mostly up to 63 µM;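 further: amount of dephosphorylated VEPPL-S-QETFS peptide product formed by WIP1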
Protein phosphatase 1D (Homo sapiens), sequence (O15297 whole entry, looked up): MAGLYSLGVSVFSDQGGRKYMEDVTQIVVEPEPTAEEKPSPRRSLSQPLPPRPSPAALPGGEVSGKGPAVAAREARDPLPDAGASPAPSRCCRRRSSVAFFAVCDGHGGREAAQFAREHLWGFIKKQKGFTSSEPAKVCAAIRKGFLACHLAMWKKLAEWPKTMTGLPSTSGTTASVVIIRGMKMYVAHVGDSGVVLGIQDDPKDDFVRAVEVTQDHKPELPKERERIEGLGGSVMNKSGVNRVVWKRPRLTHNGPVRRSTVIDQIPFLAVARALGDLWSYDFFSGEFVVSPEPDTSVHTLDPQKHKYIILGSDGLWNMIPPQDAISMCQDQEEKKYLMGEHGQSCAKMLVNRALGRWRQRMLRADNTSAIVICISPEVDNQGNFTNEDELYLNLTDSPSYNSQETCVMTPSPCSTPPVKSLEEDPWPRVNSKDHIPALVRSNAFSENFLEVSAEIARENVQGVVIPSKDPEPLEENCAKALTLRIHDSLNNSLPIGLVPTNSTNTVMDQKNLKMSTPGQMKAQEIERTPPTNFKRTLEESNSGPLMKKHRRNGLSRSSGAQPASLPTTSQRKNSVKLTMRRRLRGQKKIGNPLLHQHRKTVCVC
Method in brief: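 10 nM WIP1 + cpd, 1 h RT; + 2 uM VEPPL-pS-QETFS, 5 min RT; stop 0.5% formic acid; labelled product standard 1 uM; RapidFire MS. Buffer 50 mM Tris pH 7.5, 30 mM MgCl2, 1 mM TCEP.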

[5] = target: Protein phosphatase 1D (Homo sapiens) (UniProt O15297); assay: Rhodamine-PBP qHTS Assay for Modulators of WT P53-Induced Phosphatase 1 (WIP1) (AID 1347425); conditions: recombinant WIP1, Rhodamine-PBP phosphate fluorescence, real-time; series mostly up to 57.5 µM
Method in brief: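 Steps: enzyme with Rh-PBP sensor and compounds, room-temperature incubation of 1 hr, baseline read, addition of VEPPL-pS-QETFS (10 uM final), kinetic fluorescence reads at 525/598 nm. Activity equals final minus baseline signal.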

[6] = Primary qHTS for inhibitors of La Crosse Virus (LACV) - induced cell death in SH-SY5Y cells (AID 1508616); conditions: SH-SY5Y LACV cytopathicity rescue, ATP luminescence, 6 d; series mostly up to 4.29 µM;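 further: top concentration of the series differs between compounds; higher means more rescue of cells from virus-induced death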
Method in brief: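 Luminescent ATP readout (ATPLite 1step, 5 min room temperature) measured rescue from LACV-induced death after 6 days of infection at 0.01 MOI; normalized to infected DMSO wells and uninfected DMSO wells.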

Measured: Potency

CN1CCc2cccc3c2[C@H]1Cc1ccc(O)c(O)c1-3
inactive: [1]

COc1ccc2c(c1)c1c3n2CCN(C)C3=NCC1
inactive: [2]

COc1cc(C(=O)N2CCCCCCC2)cc(OC)c1OC
inactive: [2]

N#C/C(=C1\SCC(c2ccccc2Cl)S1)n1ccnc1 (stereo not drawn)
not listed: [1]
inactive: all other assays above

CCOC(=O)c1ccc(N)cc1
not listed: [1]
inactive: all other assays above

CC(=O)Oc1ccc(C)cc1
not listed: [1]
inactive: all other assays above

COc1ccc(CN(CCN(C)C)c2ncccn2)cc1
not listed: [1]
inactive: all other assays above

COC(=O)C(c1ccccc1Cl)N1CCc2sccc2C1 (stereo not drawn)
not listed: [1]
inactive: all other assays above

Oc1ccccc1C=NCc1ccccc1
not listed: [1]
inactive: all other assays above

Cc1cc(CC(=O)O)c(C)n1-c1ccc(Cl)cc1
not listed: [1]
inactive: all other assays above

CCN(CC)CCNC(=O)c1cc(Br)c(N)cc1OC
not listed: [1]
inactive: all other assays above

CCOCCn1c(N2CCCN(C)CC2)nc2ccccc21
not listed: [1]
inactive: all other assays above

CC1CCc2c(N3CCC(O)CC3)c(F)cc3c(=O)c(C(=O)O)cn1c23 (stereo not drawn)
not listed: [1]
inactive: all other assays above

COc1cc(C(=S)N2CCOCC2)ccc1O
not listed: [1]
inactive: all other assays above

O=C1C(O)=C(O)C(=O)C(O)=C1O
not listed: [1]
inactive: all other assays above
